SMILES strings stand for the structures. Hit rate of the full screen: of about 63,000 compounds, about 1,100 (1.7%) were called active. This is one part of a sample in which actives are shown more often than they occur. Results with a measured potency or affinity are listed apart. Values without a mark were called inactive. No stated cut-off is given here; in the data, active means cytotoxicity above about 50%; inactive means the rest.

This experiment can be described thus: HPDE-C7 pancreatic duct cell viability loss – fluorescence, HTS (AID 430).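 Further: cells exposed to compound for 48 hours before viability readout; 0% = vehicle and 100% = reference cytotoxic drug.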 To be noted: HPDE-C7 pancreatic duct cells viability, at 10 µM, active compounds read high.
`CCCCOC(=O)CSc1nc(N)c(C#N)c(-c2ccc(OCC)cc2)c1C#N`: the cytotoxicity is 5.1%.
Then `O=c1[nH]cnc2scc(-c3ccc(F)cc3)c12`, with -4.9%; and `O=C(OCc1nnc(-c2ccccc2)o1)c1cc(=O)c2ccccc2o1`, with 1.2%.
`COc1ccc(C(=O)NCC(C)CN(C)C)cc1` (centres undefined): the cytotoxicity is -2.3%.
With `COc1ccc(S(=O)(=O)N(CC(N)=O)C2CCCCC2)cc1Cl`, the cytotoxicity is -13.6%.
On to `COc1cc(NS(=O)(=O)c2ccc(C)cc2C)cc(OC)c1OC`, for which the cytotoxicity was 37%.
For the compound `COc1cc(CO)cc(-c2cc(CO)cc(OC)c2OC)c1OC`, the cytotoxicity is 4%.
As for `O=C(NCc1cccs1)c1cc2ccccc2o1`, the cytotoxicity is -2.4%.
As for `CCOC(=O)Nc1cc(=O)c2ccccc2o1`, the cytotoxicity is 53.2% (active).
Take `CC(C)COC(=O)C(N)C(C(=O)OCC(C)C)c1ccccc1` (centres undefined): the cytotoxicity was -6.4%.
To `Cn1c(=O)c2c(ncn2CC(=O)N2CCN(c3ccc(F)cc3)CC2)n(C)c1=O` belongs 4.3%; to `Cc1ccc(-n2cc(-c3ccccc3)[nH]c2=O)cc1F`, -20.5%; to `COc1ccc(OC)c(-c2cc(C(=O)Nc3c(C)nn(Cc4ccc(Cl)cc4)c3C)no2)c1`, 17.1%.
With `COc1ccc(-c2nc(SCC(=O)NCc3ccco3)c(-c3ccccc3)[nH]2)cc1OC`, the cytotoxicity is -5.2%.
With `COCCN(CC(=O)NCc1ccc(F)cc1)C(=O)CCC(=O)Nc1nccs1`, the cytotoxicity was 3.1%.
`CC(C)Nc1nc(-c2ccccc2)nc(-n2ccnc2)n1`: the cytotoxicity is 58.3% (active).
Then `COc1ccc(N2C(=O)CC(N3CCN(C4CCc5ccccc5C4)CC3)C2=O)cc1` (centres undefined), with -10.3%; and `Cc1cc(C)n(-c2cccc3cccnc23)n1`, with -7%; and `O=C(Nc1cccc(C(F)(F)F)c1)c1cccnc1N1CCN(CCO)CC1`, with -10.8%.
For `C=CCSC1=C(C#N)C(c2ccccc2Cl)CC(=O)N1` (centres undefined), the cytotoxicity is -33.8%.
As for `NC1=NC(c2cn(-c3ccccc3)nc2-c2cccs2)n2c(nc3ccccc32)N1` (centres undefined), the cytotoxicity was 54.9% (active).
Consider `CCOC(=O)c1ccc(N2CC(O)=C(c3nc4ccccc4c(=O)[nH]3)C2=N)cc1`, for which the cytotoxicity was 38.3%.
As to `O=C(CN1CCN(c2ccc(F)cc2)CC1)Nc1ccc(-n2cnnn2)cc1`, the cytotoxicity is 16.2%.
As for `Cc1cc(S(=O)(=O)N(Cc2ccc3c(c2)OCO3)CC2CCCO2)ccc1-n1cnnn1` (centres undefined), the cytotoxicity was -7.2%.
Consider `Cc1cc(C(=O)Nc2nc3c(s2)CCCC3)cs1`, for which the cytotoxicity is -5.9%.
Turning to `C=CCn1c(O)c(C(CC)=NCc2cccnc2)c(=O)[nH]c1=O`, the cytotoxicity is -2.2%.
On to `CC1CCCN(S(=O)(=O)c2ccc(C(=O)Nc3nnc(-c4ccccc4Cl)o3)cc2)C1` (centres undefined), for which the cytotoxicity was 60.8% (active).
On to `CCOc1ccc(S(=O)(=O)Nc2cc(Cl)ccc2O)cc1`, for which the cytotoxicity is 67.2% (active).
Regarding `O=C(NC1CCCCC1)N1CCC(n2c(=O)[nH]c3ccccc32)CC1`, the cytotoxicity was -3.9%.
Take `CCCn1c(=O)c(C(=O)Nc2nnc(CC)s2)c(O)c2ccccc21`: the cytotoxicity was 51.2% (active).
Consider `CCCNC(=O)c1ccccc1NS(=O)(=O)c1ccc2c(c1)OCCO2`, for which the cytotoxicity is 14.8%.
Regarding `N=c1n(CCOc2ccccc2)c2ccccc2n1CCN1CCOCC1`, the cytotoxicity is -22.8%.
Take `O=C(c1ccc2c(c1)OCO2)N1CCCc2ccccc21`: the cytotoxicity is -12.5%.
Regarding `CCOC(=O)c1sc2nc(NC(=O)C3CC3)sc2c1C`, the cytotoxicity is 16%.
As for `Cc1nc2ccccc2c(=O)n1NC(=O)c1ccc(F)cc1Cl`, the cytotoxicity was -0.2%.
Turning to `COc1cc(CN2CCSCC2)cc(OC)c1OC`, the cytotoxicity is -9.5%.
Turning to `CCOC(=O)C1CCN(C(=O)CNS(=O)(=O)c2cccs2)CC1`, the cytotoxicity is -14.6%.
On to `COc1cccc2sc(Nc3nc(-c4ccccn4)cs3)nc12`, for which the cytotoxicity was 65.7% (active).
`COc1ccc(C2=NOC(C(=O)NCc3ccc(F)cc3)C2)cc1` (centres undefined): the cytotoxicity is 63.5% (active).
As to `COc1cccc(Oc2cn[nH]c2-c2ccc(OC)cc2O)c1`, the cytotoxicity is 72.7% (active).
Then `Fc1ccc2[nH]c3c(N4CCN(c5ccccc5)CC4)ncnc3c2c1`, with 10.8%; and `COc1ccc(-c2cc(C(F)(F)F)nc(NC3CCCC3)n2)cc1OC`, with 24.7%; and `Cc1cc(NC(=O)COC(=O)CSCc2ccc(Cl)c(Cl)c2)no1`, with -5.6%.
On to `COc1ccc(OC)c(-c2cc(C(=O)NCCCn3ccnc3)no2)c1`, for which the cytotoxicity is 32.2%.
In the case of `Cc1cc(NC(=O)CS(=O)(=O)c2cn(Cc3cccc(F)c3)c3ccccc23)no1`, the cytotoxicity was -2.5%.
With `Clc1ccccc1-c1nnc2sc(-c3ccco3)nn12`, the cytotoxicity was -6.1%.
Turning to `Cc1cccc(Nc2nc(-c3ccccn3)cs2)n1`, the cytotoxicity was 0.3%.
On to `COc1ccc(NC(=O)c2nc[nH]c2C(=O)Nc2ccccc2C)cc1`, for which the cytotoxicity is 55.3% (active).
With `CCN(CC)C(=O)CSC(=Nc1ccccc1F)NC#N`, the cytotoxicity is 3.7%.
To `O=C1CC(N2CCOCC2)C(=O)N1CCc1ccccc1` (centres undefined) belongs 5.1%.
To `CCOC(=O)C1=C(SCC(=O)Nc2ccccc2)NC(=O)C(C#N)C12CCCCC2` (centres undefined) belongs 1.9%.
For the compound `COc1ccc2c(c1)c1ncnc(N3CCN(Cc4ccc5c(c4)OCO5)CC3)c1n2C`, the cytotoxicity was 54.9% (active).
As to `Cn1cc(/C=N/n2cnc3sc4c(c3c2=O)CCCC4)c2ccccc21`, the cytotoxicity is 21.2%.
On to `COc1ccc(CCNC(=O)CN2C(=O)c3ccccc3S2(=O)=O)cc1OC`, for which the cytotoxicity was 0.7%.
In the case of `COc1ccc(OC)c(Nc2nc(-c3sc(C)nc3C)cs2)c1`, the cytotoxicity was 7.9%.
With `COCCCNC(=O)c1c(N)n(/N=C/c2ccccn2)c2nc3ccccc3nc12`, the cytotoxicity was 22%.
Turning to `O=P(c1ccccc1)(c1ccccc1)C(c1ccco1)N1CCOCC1` (centres undefined), the cytotoxicity is -5.8%.
For the compound `O=C(CSc1nnc(-c2ccc(O)cc2)n1Cc1ccco1)c1cccs1`, the cytotoxicity is -1.1%.
In the case of `Cc1n[nH]c(=O)nc1NCc1ccccc1`, the cytotoxicity is -20.4%.
For `CCCOc1c(OC)cccc1C1CC(=O)Nc2cc3c(cc21)OCCO3` (centres undefined), the cytotoxicity was 70.1% (active).
As to `O=C(Nc1c(F)cc(F)cc1Br)c1ccco1`, the cytotoxicity was 0.6%.
On to `COC(=O)Cc1cc(=O)n(-c2nc3ccccc3[nH]2)[nH]1`, for which the cytotoxicity is -3%.
In the case of `COc1ccccc1-c1cc(C(=O)NCc2ccccc2)no1`, the cytotoxicity was 17.1%.
In the case of `CCn1c(=O)cc(SCC(=O)NCc2ccco2)c2ccccc21`, the cytotoxicity is 62.1% (active).

These data come from PubChem BioAssay AID430 (Sanford-Burnham Center for Chemical Genomics, 2006).
